Values joined by “and” are separate entries in the source; they are usually repeats but may differ in a detail not shown here. Equal values may be shown once. This is part of a sample that, as a whole, favours compounds with a hit. Of some 83,000 tested, about 20% had one in any assay.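 Plates (96-well) were seeded with cells, treated with compound at one concentration, and incubated for 48 hours before percent growth was determined.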 Active and inactive are the calls of the source. The calls were made as follows: active = growth percent below 10; inactive = the rest.

Assay in all cases: NCI-60 one-dose screen, 48 h (100 = growth as untreated, 0 = no growth, -100 = all killed)
The subject of assay [1] is NCI-H23 lung.
For assay [2], the system named is NCI-H226 lung.
Assay [3] deals with NCI-H322M lung.
Assay [4] has as its system HOP-62 NSCLC.
Assay [5] deals with NCI-H460 lung.
Assay [6] relates to NCI-H522 lung.
Assay [7] deals with A549/ATCC NSCLC.
Assay [8] deals with 786-0 renal.
For assay [9], the system named is COLO 205 colon.
The test system of assay [10] is HOP-92 NSCLC.

Consider `CC[C@@]1(O)C(=O)OCc2c1cc1n(c2=O)Cc2cc3c(CN(C)C)c(O)ccc3nc2-1`, for which the growth in assay [1] (10 µM) was -15.6% (active) and 1.45% (active); in assay [2] (10 µM) it was -48.3% (active) and -34.1% (active); in assay [3] (10 µM), 3.52% (active) and -20.1% (active); in assay [4] (10 µM) it was -7.57% (active) and -9.48% (active); in [5] (10 µM), 2.05% (active) and -6.71% (active); in [6] (10 µM) it was -57% (active). For the same compound, the growth in [7] (10 µM) was -30.7% (active) and 4.5% (active); in [8] (10 µM), 5.59% (active) and -13.2% (active); in [9] (10 µM) it was 9.58% (active).

Turning to `COc1ccc2sc3cccc(NCCN(C)C)c3c(=O)c2c1`, the growth in [1] (10 µM) is 60.9% (inactive) and 19.2% (inactive); in assay [2] (10 µM) it was 59.2% (inactive) and 13.7% (inactive); in assay [3] (10 µM), 41.2% (inactive) and 12.5% (inactive); in [4] (10 µM) it was 48.4% (inactive) and -70.3% (active); in [5] (10 µM), 21.5% (inactive) and -76.7% (active); in [10] (10 µM) it was 24.9% (inactive) and -9.03% (active). The growth in [6] (10 µM) was -20.9% (active); in assay [7] (10 µM), 25% (inactive) and -23.4% (active); in [8] (10 µM), 60% (inactive) and 1.78% (active); in assay [9] (10 µM), -17.3% (active) and -81.8% (active).

Consider `CC/C(=C(\c1ccccc1)c1ccc(OCCN(C)C)cc1)c1ccccc1`, for which the growth in assay [1] (10 µM) is 60.3% (inactive); in [1] (12.5 µM) it was -47.7% (active); in assay [2] (10 µM), 92.5% (inactive); in assay [2] (12.5 µM), 51.3% (inactive); in assay [3] (10 µM), 76% (inactive); in assay [3] (12.5 µM), 11.7% (inactive). In addition, the growth in [4] (10 µM) was 43.1% (inactive); in assay [4] (12.5 µM) it was -91.2% (active); in assay [5] (10 µM), 2.39% (active); in assay [5] (12.5 µM), -66.8% (active); in assay [10] (12.5 µM) it was 9.65% (active); in assay [6] (10 µM) it was 46.6% (inactive). The growth in [6] (12.5 µM) was -46.4% (active); in assay [7] (10 µM), 49.8% (inactive); in assay [7] (12.5 µM), -44.9% (active); in assay [8] (10 µM), -41% (active); in assay [8] (12.5 µM), -95.2% (active); in assay [9] (10 µM), -89% (active). The growth in [9] (12.5 µM) was -71.9% (active).

With `CN(Cc1cnc2nc(N)nc(N)c2n1)c1ccc(C(=O)N[C@@H](CCC(=O)O)C(=O)O)cc1`, the growth in assay [1] (2.5 µM) is 20.9% (inactive); in assay [1] (10 µM), 31.7% (inactive); in assay [2] (2.5 µM) it was 39.6% (inactive); in assay [2] (10 µM) it was 35.1% (inactive); in assay [3] (2.5 µM) it was 53.6% (inactive); in [3] (10 µM), 52.6% (inactive). The growth in assay [4] (2.5 µM) was 30.6% (inactive); in assay [4] (10 µM) it was 32.1% (inactive); in assay [5] (2.5 µM), 23.5% (inactive); in assay [5] (10 µM) it was 20.7% (inactive); in assay [10] (2.5 µM) it was 32.6% (inactive); in [10] (10 µM), 25.1% (inactive). Moreover, the growth in [6] (2.5 µM) was 47% (inactive); in assay [6] (10 µM), 35.3% (inactive); in assay [7] (2.5 µM), 31% (inactive); in assay [7] (10 µM) it was 22.8% (inactive); in assay [8] (2.5 µM), 11.7% (inactive); in [8] (10 µM), 12.3% (inactive). For the same compound, the results for the growth in assay [9] (2.5 µM) and in [9] (10 µM) were 50.5% (inactive) and 44.1% (inactive), respectively.

The record behind these values is PubChem BioAssay (NCI).
